This passage reports z-score and composite z-score results from PubChem BioAssay.

Assay [1] is described as follows: HepG2 liver cancer cell viability effects, profiling panel, resazurin fluorescence, 24 h, PK04 Diversity Set (AID 1172). Also: test concentration not given here. The following applies: higher = more signal.
Assay [2] is described as follows: basal S. cerevisiae growth modulation, no modifier, primary screen, OD600, strain BY4716, 24 h, basal condition (AID 1173). The conditions noted are these: OD600, 24 h, higher = more signal, called active from +8 up or from −8 down.
Assay [3] in a line: MM1S myeloma cell viability, profiling panel, resazurin fluorescence, basal, 24 h, PK04 Diversity Set (AID 1174). Also: test concentration not given here. The following applies: higher = more signal, called active from +8 up or from −8 down.
Assay [4] concerns the target Dihydroorotate dehydrogenase (quinone), mitochondrial (Plasmodium falciparum (isolate 3D7)) (UniProt Q08210). As to the kind of experiment: PfDHODH enzyme inhibitors, primary screen, biochemical, C-terminal His tag, absorbance 600 nm (AID 1175).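 Also: recombinant parasite enzyme with a five histidine tag at its C terminus; test concentration not given here.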 The conditions noted are these: DCIP absorbance 600 nm, higher = more signal, called active from +8 up or from −8 down.
The nature of assay [5]: P. aeruginosa biofilm formation inhibitors, primary screen, strain PAO1, LB-PBS medium, absorbance 600 nm (AID 1176). Also: test concentration not given here. The conditions noted are these: P. aeruginosa PAO1 growth/biofilm, A600, 12 h; higher = more signal.
A short description of assay [6]: S. cerevisiae RM11-1a growth modifiers, primary screen, strain RM11-1a, OD600, basal, 24 h (AID 1177).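 Also: cultures grown under basal conditions with no added stressor; test concentration not given here.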 The conditions noted are these: OD600, 24 h, higher = more signal, called active from +8 up or from −8 down.
The nature of assay [7]: E. coli acrAB mutant growth effects, primary screen, E. coli filamentation inducers, strain DRC39, OD650, 24 h (AID 1178).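 Also: growth measured as culture turbidity by optical density at 650 nm; test concentration not given here.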 The following applies: higher = more signal, called active from +8 up or from −8 down.
Assay [8] is described as follows: E. coli acrAB mutant growth effects, primary screen, E. coli filamentation inducers, strain DRC39, OD650, 48 h (AID 1179).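 Also: screen aims at cell division blockers that make cells filament.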 The conditions noted are these: E. coli DRC39 delta-acrAB growth, higher = more signal, called active from +8 up or from −8 down.
Assay [9] is described as follows: RPMI8226 myeloma cell viability, profiling panel, resazurin fluorescence, basal, 24 h, PK04 Diversity Set (AID 1180).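 Also: RPMI8826 multiple myeloma cell line at 5000 cells per well; test concentration not given here.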 The following applies: higher = more signal.
Assay [10] concerns the target E3 ubiquitin-protein ligase XIAP (Homo sapiens) (UniProt P98170). As to the kind of experiment: XIAP binders, primary screen, biophysical, small-molecule microarray, fluorescence 635 nm (AID 1181).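 Also: score merges 667 nm emission and signal to noise over triplicate slides.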 The conditions noted are these: small-molecule microarray binding, higher = more signal.

Calls of active or inactive are those of the source. Unless noted, no rule for the calls is given here.

Sequence of E3 ubiquitin-protein ligase XIAP (Homo sapiens) (P98170 whole entry, looked up): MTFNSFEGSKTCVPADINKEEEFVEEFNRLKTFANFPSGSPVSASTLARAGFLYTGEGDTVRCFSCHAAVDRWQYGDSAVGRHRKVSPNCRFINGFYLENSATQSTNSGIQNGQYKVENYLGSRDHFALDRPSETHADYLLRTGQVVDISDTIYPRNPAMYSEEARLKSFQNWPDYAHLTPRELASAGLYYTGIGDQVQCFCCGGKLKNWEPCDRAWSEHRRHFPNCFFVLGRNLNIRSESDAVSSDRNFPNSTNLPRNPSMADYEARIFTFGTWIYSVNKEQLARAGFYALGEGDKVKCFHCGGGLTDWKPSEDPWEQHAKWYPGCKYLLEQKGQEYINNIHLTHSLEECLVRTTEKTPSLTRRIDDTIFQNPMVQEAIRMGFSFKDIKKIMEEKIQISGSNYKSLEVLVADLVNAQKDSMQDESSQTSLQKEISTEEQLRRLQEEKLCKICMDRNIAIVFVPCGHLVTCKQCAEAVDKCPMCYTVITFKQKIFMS
Sequence of Dihydroorotate dehydrogenase (quinone), mitochondrial (Plasmodium falciparum (isolate 3D7)) (Q08210 whole entry, looked up): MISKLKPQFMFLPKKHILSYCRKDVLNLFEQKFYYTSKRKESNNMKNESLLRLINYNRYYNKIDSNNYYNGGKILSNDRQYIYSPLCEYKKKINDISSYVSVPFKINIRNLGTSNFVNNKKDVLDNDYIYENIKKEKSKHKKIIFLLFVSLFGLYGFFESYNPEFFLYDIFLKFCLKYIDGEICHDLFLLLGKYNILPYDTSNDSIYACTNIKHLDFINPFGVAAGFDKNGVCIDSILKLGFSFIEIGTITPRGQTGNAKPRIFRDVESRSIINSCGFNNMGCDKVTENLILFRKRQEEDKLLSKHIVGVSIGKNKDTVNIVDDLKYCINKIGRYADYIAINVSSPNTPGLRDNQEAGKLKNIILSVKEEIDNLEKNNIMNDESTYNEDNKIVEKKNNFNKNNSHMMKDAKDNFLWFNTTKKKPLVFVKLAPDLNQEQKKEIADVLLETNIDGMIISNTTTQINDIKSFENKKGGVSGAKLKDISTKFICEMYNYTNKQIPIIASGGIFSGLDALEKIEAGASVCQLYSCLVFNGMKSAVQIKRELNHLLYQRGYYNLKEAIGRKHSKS

Take `Cc1ccc(S[C@]2(C(=O)NCCCN(C)C)CC(=O)N(C(C)C)[C@@H]2c2ccc(CO)cc2I)cc1`: the z-score is 0.533 in assay [1]; -3.52 (inactive) in assay [2]; -3.69 (inactive) in assay [3]; 0.668 (inactive) in assay [5]; -1.31 (inactive) in assay [6]; 0.847 (inactive) in assay [7]. Further, the z-score in [8] is 1.52 (inactive); in assay [9], -2.67. In addition, the composite z-score is -0.0857 (inactive) in assay [4] and -0.145 in assay [10].
Regarding `O=C1O[C@H](c2ccccc2)[C@H](c2ccccc2)N2[C@H]1[C@@H](C(=O)NC[C@H](O)c1ccccc1)[C@]1(C(=O)Nc3ccc(C#CC4(O)CCCCCC4)cc31)[C@H]2c1ccccc1OCCO`, the z-score is -2.48 in assay [1]; 1.6 (inactive) in assay [2]; -7.19 (inactive) in assay [3]; 2.83 (inactive) in [5]; 3.43 (inactive) in assay [6]; 0.408 (inactive) in assay [7]. Besides, the values for the z-score in assay [8] and in assay [9] were 0.283 (inactive) and -6.96, respectively. Also, the composite z-score in assay [4] is -0.147 (inactive); in [10] it was 0.165.
Turning to `COC(=O)[C@@]1(Cc2ccccc2)[C@H]2c3cc(C(=O)N(C)C)n(Cc4ccccc4)c3C[C@H]2CN1C(=O)c1ccccc1`, the z-score in assay [1] is -0.853; in [2], 2.1 (inactive); in assay [3], -1.5 (inactive); in [5], 0.246 (inactive); in assay [6] it was 1.6 (inactive); in assay [7] it was -0.656 (inactive). The z-score in assay [8] was -0.411 (inactive); in assay [9] it was -1.05. The composite z-score in [4] is -0.252 (inactive); in assay [10], 0.294.
On to `COc1cc2c(cc1O)C(c1ccc(CN3CCCC3)cc1)N(Cc1sc3ccccc3c1Cl)CC2` (stereo not given), for which the z-score was -0.307 in assay [1]; -1.82 (inactive) in assay [2]; -0.527 (inactive) in assay [3]; 0.0619 (inactive) in assay [5]; 0.953 (inactive) in [6]; 1.23 (inactive) in [7]. The z-score in assay [8] is 0.25 (inactive); in assay [9], -1.05. For the same compound, the results for the composite z-score in assay [4] and in [10] were -2.82 (inactive) and 0.0815, respectively.
On to `Cc1ccccc1/C=C/C=O`, for which the z-score was 0.779 in assay [1]; -1.94 (inactive) in assay [2]; 0.971 (inactive) in assay [3]; -0.0902 (inactive) in assay [5]; -0.412 (inactive) in assay [6]; 1.23 (inactive) in assay [7]. The z-score in assay [8] was 1.45 (inactive); in assay [9], 1.36. The composite z-score was -0.464 (inactive) in assay [4] and -0.141 in [10].
Turning to `CS(=O)(=O)CCOC(=O)C1=CC(c2ccc(CO)cc2)=CC(c2cccs2)N(Cc2cccc(OC(F)(F)F)c2)C=C1C(=O)OCCS(C)(=O)=O` (stereo not given), the z-score is -0.534 in [1]; -4.14 (inactive) in assay [2]; -2.98 (inactive) in assay [3]; 0.907 (inactive) in assay [5]; 0.267 (inactive) in assay [6]; -2.93 (inactive) in assay [7]. The z-score was -3.3 (inactive) in [8] and -1.32 in [9]. The composite z-score in assay [4] was -1.08 (inactive); in assay [10], -0.22.
For the compound `C=C(C(=O)CC[C@@H](OC(=O)c1cccnc1)c1ccc(OCCO)cc1)C(C)C`, the z-score is -0.706 in [1]; -18.4 (active) in assay [2]; -0.446 (inactive) in [3]; 0.907 (inactive) in [5]; -22.2 (active) in [6]; -0.706 (inactive) in [7]. Moreover, the z-score in assay [8] is -0.694 (inactive); in [9], -1.56. Also, the composite z-score in assay [4] is -3.83 (inactive); in assay [10] it was -0.184.
Turning to `CCCNC(=O)[C@@]1(C)c2ccccc2C(=O)N(Cc2cc(C(F)(F)F)cc(C(F)(F)F)c2)[C@H]1c1ccc(CO)cc1`, the z-score was 0.597 in assay [1]; -0.991 (inactive) in [2]; 0.526 (inactive) in assay [3]; 0.882 (inactive) in [5]; -0.563 (inactive) in [6]; 0.0099 (inactive) in [7]. Besides, the z-score in assay [8] is -0.161 (inactive); in assay [9], 0.73. For the same compound, the values for the composite z-score in [4] and in [10] were -0.241 (inactive) and -0.212, respectively.
Take `CC1(C)C(=O)C(c2ccccc2)=C2CN3C(=O)N(CCc4ccccc4)C(=O)C3(Cc3ccccc3)C=C21` (stereo not given): the z-score in [1] was -0.752; in [2], 1.4 (inactive); in assay [3], -1.22 (inactive); in [5], 0.784 (inactive); in [6], 2.07 (inactive); in [7] it was 0.0474 (inactive). Moreover, the z-score was 0.222 (inactive) in [8] and -0.562 in [9]. Besides, the composite z-score was 0.362 (inactive) in assay [4] and 0.237 in assay [10].
On to `COCCOC(=O)N1C(=O)[C@@]2(c3ccccc31)[C@H](c1ccc(O)cc1)N1[C@H](c3ccccc3)[C@H](c3ccccc3)OC(=O)[C@H]1[C@@H]2C(N)=O`, for which the z-score in assay [1] is -0.701; in assay [2], 0.652 (inactive); in [3], -0.916 (inactive); in assay [5], 0.125 (inactive); in [6], 0.623 (inactive); in assay [7] it was 0.596 (inactive). Besides, the z-score is 0.687 (inactive) in assay [8] and -1.01 in assay [9]. Also, the values for the composite z-score in assay [4] and in [10] were -0.766 (inactive) and 0.0228, respectively.
For the compound `Cc1ccc(S[C@]2(C(=O)NCCN3CCOCC3)CC(=O)N(C3CCCCC3)[C@@H]2c2ccc(CO)cc2)cc1`, the z-score in [1] is 0.375; in assay [2], 0.436 (inactive); in assay [3], 0.511 (inactive); in assay [5], 0.186 (inactive); in assay [6], -0.463 (inactive); in assay [7] it was 0.048 (inactive). For the same compound, the figures for the z-score in [8] and in assay [9] were -0.483 (inactive) and 0.838, respectively. In addition, the composite z-score in assay [4] is 0.113 (inactive); in assay [10] it was 0.0024.
As to `C=C(C)[C@@H]1CC=C(C(O)C2C=CC3C(=O)N(Cc4ccccc4)C(=O)C3N2n2cnnc2)CC1` (stereo not given in full), the z-score is -0.429 in [1]; 0.349 (inactive) in assay [2]; -0.893 (inactive) in assay [3]; 0.878 (inactive) in assay [5]; -0.616 (inactive) in assay [6]; 0.518 (inactive) in assay [7]. For the same compound, the values for the z-score in [8] and in assay [9] were -0.66 (inactive) and -0.334, respectively. Also, the composite z-score in [4] is -0.295 (inactive); in assay [10], 1.74.
